Measured values from article PMC13541613, “GHT-SELEX demonstrates unexpectedly high intrinsic sequence specificity and complex DNA binding of many human transcription factors”.

Legend:
Experiment in all cases: HT-SELEX; 20 mM HEPES pH 7, 140 mM KCl, 5 mM NaCl, 1 mM K2HPO4, 2 mM MgSO4, 100 uM EGTA, ZnSO4, 0.1% Tween20; room temperature, 1 h; high values mean tight binding
Conditions in all cases: protein: ivt; tags: eGFP (N-terminal); dsDNA, one strand shown
ZNF721 full-length = ZNF721 full-length (Homo sapiens, UniProt Q8TF20-2 1-923)
ZNF721 full-length, sequence (Q8TF20 other isoform, or with tags, fused parts or gaps): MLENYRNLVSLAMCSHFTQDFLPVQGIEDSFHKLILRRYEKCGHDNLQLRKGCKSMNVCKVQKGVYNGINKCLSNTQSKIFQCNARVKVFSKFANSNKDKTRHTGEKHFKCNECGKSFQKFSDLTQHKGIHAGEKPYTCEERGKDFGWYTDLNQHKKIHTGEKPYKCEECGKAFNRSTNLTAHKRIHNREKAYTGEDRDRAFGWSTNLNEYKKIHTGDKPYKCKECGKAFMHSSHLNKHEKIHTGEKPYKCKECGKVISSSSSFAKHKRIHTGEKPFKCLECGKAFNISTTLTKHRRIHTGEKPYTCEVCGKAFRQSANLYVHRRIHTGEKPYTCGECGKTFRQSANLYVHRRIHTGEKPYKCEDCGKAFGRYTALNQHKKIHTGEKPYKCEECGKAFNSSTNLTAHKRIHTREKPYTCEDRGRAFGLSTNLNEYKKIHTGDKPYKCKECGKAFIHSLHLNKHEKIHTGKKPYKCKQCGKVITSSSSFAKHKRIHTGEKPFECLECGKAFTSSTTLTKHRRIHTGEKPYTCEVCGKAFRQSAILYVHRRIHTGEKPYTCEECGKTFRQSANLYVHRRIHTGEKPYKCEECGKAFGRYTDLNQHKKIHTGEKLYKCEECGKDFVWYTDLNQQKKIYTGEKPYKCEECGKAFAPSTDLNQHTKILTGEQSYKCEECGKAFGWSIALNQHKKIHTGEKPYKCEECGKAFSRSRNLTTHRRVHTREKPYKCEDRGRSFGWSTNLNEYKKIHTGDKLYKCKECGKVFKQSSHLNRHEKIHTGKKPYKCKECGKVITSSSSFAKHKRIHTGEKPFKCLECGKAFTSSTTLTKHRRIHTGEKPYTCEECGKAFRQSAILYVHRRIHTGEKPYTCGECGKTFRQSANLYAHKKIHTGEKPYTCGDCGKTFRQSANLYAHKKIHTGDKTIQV
Procedure, shortened: (§1)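 Bead-immobilised tagged transcription factor (full-length or DNA-binding-domain fragment), made in HEK293 lysate or cell-free extract, was incubated with a randomized 40-base DNA library. Binding was for 1 h at room temperature in HEPES/KCl low-stringency buffer with Tween20. After washing and heat elution, bound DNA was PCR-amplified over successive cycles and Illumina-sequenced (~3 million 60 bp reads per sample). Binding signal is a relative k-mer count in selected reads; higher means tighter binding.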

ZNF721 DBD1 = ZNF721 DBD1 (Homo sapiens, UniProt Q8TF20-2 29-461)
ZNF721 DBD1, sequence (Q8TF20 17-449): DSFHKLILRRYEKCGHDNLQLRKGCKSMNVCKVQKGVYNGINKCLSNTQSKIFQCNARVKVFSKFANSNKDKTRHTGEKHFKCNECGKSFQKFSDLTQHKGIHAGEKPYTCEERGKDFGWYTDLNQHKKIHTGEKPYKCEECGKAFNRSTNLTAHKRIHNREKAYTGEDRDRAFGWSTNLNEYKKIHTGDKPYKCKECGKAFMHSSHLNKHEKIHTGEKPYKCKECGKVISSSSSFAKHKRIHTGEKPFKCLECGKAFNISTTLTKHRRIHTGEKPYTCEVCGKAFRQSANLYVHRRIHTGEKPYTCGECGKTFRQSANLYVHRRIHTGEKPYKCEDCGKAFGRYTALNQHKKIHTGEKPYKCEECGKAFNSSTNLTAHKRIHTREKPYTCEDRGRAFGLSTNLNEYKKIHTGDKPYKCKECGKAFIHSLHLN
Procedure, shortened: as §1

ZNF721 DBD2 = ZNF721 DBD2 (Homo sapiens, UniProt Q8TF20-2 395-923)
ZNF721 DBD2, sequence (Q8TF20 383-911): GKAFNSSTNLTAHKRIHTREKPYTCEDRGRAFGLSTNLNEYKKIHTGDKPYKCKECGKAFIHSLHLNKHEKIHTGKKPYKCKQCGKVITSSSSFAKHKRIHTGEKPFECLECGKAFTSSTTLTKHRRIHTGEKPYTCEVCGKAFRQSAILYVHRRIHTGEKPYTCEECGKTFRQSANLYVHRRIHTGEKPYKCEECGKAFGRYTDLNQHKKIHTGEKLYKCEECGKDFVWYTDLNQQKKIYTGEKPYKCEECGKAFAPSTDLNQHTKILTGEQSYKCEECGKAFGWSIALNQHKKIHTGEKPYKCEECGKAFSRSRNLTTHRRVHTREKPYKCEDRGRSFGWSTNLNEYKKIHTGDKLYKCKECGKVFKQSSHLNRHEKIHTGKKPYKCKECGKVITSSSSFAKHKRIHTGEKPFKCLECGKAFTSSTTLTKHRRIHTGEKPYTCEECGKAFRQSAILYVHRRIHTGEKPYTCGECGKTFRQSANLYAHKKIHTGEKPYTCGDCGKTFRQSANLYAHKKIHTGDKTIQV
Procedure, shortened: as §1

Sequence	binding signal (ZNF721 full-length)	binding signal (ZNF721 DBD1)	binding signal (ZNF721 DBD2)
CCACACCCAC	0.128 relative 10-mer count	0.00605 relative 10-mer count	0.00515 relative 10-mer count
CCCTACCACC	0.104 relative 10-mer count	0.00578 relative 10-mer count	0.0144 relative 10-mer count
ACCCCACCCA	0.173 relative 10-mer count	0.00583 relative 10-mer count	0.00419 relative 10-mer count
ACCCCCCGCC	0.137 relative 10-mer count	0.00555 relative 10-mer count	0.00384 relative 10-mer count
CCACCCCGCC	0.263 relative 10-mer count	0.00894 relative 10-mer count	0.00503 relative 10-mer count
AACAAGCAGT	0.128 relative 10-mer count	0.017 relative 10-mer count	0.0905 relative 10-mer count
TAAAAAAAAA	0.115 relative 10-mer count	0.0133 relative 10-mer count	0.0464 relative 10-mer count
CCCCCTCCTC	0.116 relative 10-mer count	0.00459 relative 10-mer count	0.00395 relative 10-mer count
CCCTTCCCCC	0.141 relative 10-mer count	0.00633 relative 10-mer count	0.003 relative 10-mer count
ACAGCGTTAC	0.102 relative 10-mer count	0.00105 relative 10-mer count	0.207 relative 10-mer count
CCCCCCCCCG	0.112 relative 10-mer count	0.00303 relative 10-mer count	0.00156 relative 10-mer count
AAAAAAAAGG	0.175 relative 10-mer count	0.00477 relative 10-mer count	0.12 relative 10-mer count
CACCGTCCCC	0.111 relative 10-mer count	0.0039 relative 10-mer count	0.00252 relative 10-mer count
CGCCCCCCGC	0.12 relative 10-mer count	0.00472 relative 10-mer count	0.00384 relative 10-mer count
CCACACCCCC	0.201 relative 10-mer count	0.00738 relative 10-mer count	0.00276 relative 10-mer count
CCCTCCCCGC	0.139 relative 10-mer count	0.00555 relative 10-mer count	0.00995 relative 10-mer count
ATCCCACCCC	0.123 relative 10-mer count	0.00573 relative 10-mer count	0.00168 relative 10-mer count
CCGCCCCCCC	0.197 relative 10-mer count	0.00775 relative 10-mer count	0.00192 relative 10-mer count
CCACCCCCCG	0.179 relative 10-mer count	0.00628 relative 10-mer count	0.0024 relative 10-mer count
CCCGACCACC	0.125 relative 10-mer count	0.00491 relative 10-mer count	0.00372 relative 10-mer count
GCCCACCCAC	0.168 relative 10-mer count	0.0061 relative 10-mer count	0.00983 relative 10-mer count
ACCGCCACCC	0.111 relative 10-mer count	0.00335 relative 10-mer count	0.00192 relative 10-mer count
AAAAGCAGCA	0.304 relative 10-mer count	0.00578 relative 10-mer count	0.296 relative 10-mer count
AAGCAGCATA	0.179 relative 10-mer count	0.00216 relative 10-mer count	0.199 relative 10-mer count
CAGCGTCTCC	0.299 relative 10-mer count	0.00174 relative 10-mer count	0.722 relative 10-mer count
AAAAAGCGTC	0.108 relative 10-mer count	0.0239 relative 10-mer count	0.0102 relative 10-mer count
AAAAAAAAAG	0.384 relative 10-mer count	0.0474 relative 10-mer count	0.0982 relative 10-mer count
CAGCCCCACC	0.116 relative 10-mer count	0.00349 relative 10-mer count	0.0291 relative 10-mer count
CCACCGTCCC	0.112 relative 10-mer count	0.00491 relative 10-mer count	0.00467 relative 10-mer count
AGGGTGGGTG	0.158 relative 10-mer count	0.0094 relative 10-mer count	0.00515 relative 10-mer count
